The results in this text go back to PubChem BioAssay (EPA / NIEHS).

Several values for one entry are separate records, joined by “and”; a condition that tells them apart may be missing. Equal entries are not always repeated. Where a structure was tested more than once in an assay, its records may differ in their call. Activity calls are given as the source filed them. How the source made its calls: active means hit-call score of the fitted dose curve at least 0.9, where 1 is the maximum; inactive means score below 0.9.

Read-out in this experiment: Monokine induced gamma interferon (MIG), CXCL9 (gene 4283)
In words: BSK_hDFCGF_MIG: BioMAP Diversity Plus: hDFCGF Assay for Monokine induced gamma interferon (MIG) Biomarker Activity (AID 2283063). Particulars: primary human foreskin fibroblasts; actives raise or lower the signal. As for the experimental part:
BSK_hDFCGF is a cell-based, multiplexed-readout assay that uses foreskin fibroblast, a human skin primary cell, with measurements taken at 24 hours after chemical dosing in a 96-well plate.BSK_hDFCGF_MIG is an assay component measured in the BSK_hDFCGF assay. It measures MIG antibody related to regulation of gene expression using ELISA technology.Data from the assay component BSK_hDFCGF_MIG was analyzed into 1 assay endpoint. This assay endpoint, BSK_hDFCGF_MIG, was analyzed with bidirectional fitting relative to DMSO as the negative control and baseline of activity. Using a type of binding reporter, gain or loss-of-signal activity can be used to understand changes in the signaling as they relate to the gene CXCL9. Furthermore, this assay endpoint can be referred to as a primary readout, because this assay has produced multiple assay endpoints where this one serves a signaling function. To generalize the intended target to other relatable targets, this assay endpoint is annotated to the cytokine intended target family, where the subfamily is chemotactic factor.
The levels of cell surface (or secreted, indicated by the prefix "s") biomarker endpoints were measured by ELISA. Overt cytotoxicity to cells in confluent adherent cultures (all systems other than the BT system) was assessed by measuring total protein levels using sulforhodamine B (SRB) staining in parallel cultures at the time of biomarker measurements, indicated as SRB endpoints. For proliferation assays for adherent cell types, individual cell types are cultured at sub-confluence and relative cell numbers quantified by SRB staining at time points optimized for each system (48 h: 3C and CASM3C systems; 72 h: BT and HDF3CGF systems; 96 h: SAg system). SRB was performed by staining cells with 0.1% SRB after fixation with 10% TCA and reading wells at 560 nm.Viability and proliferation of PBMC (T cells) was quantified by Alamar Blue reduction for the SAg and BT systems. For PBMC viability (referred to as PBMC Cytotoxicity within the assay endpoint names), cells were plated (75,000/well in a 96-well plate) and then chemical samples added for 1 h before addition of activators, SEB and TSST-1 (20 ng/mL final concentration each). Cells were incubated for 90 h. Then, Alamar Blue (20 uL/well) (Invitrogen, Cat DAL1100) was added for 6 h, and the plates were read with a fluorescence microplate reader at 546/580 nm (excitation/emission). For PBMC proliferation, cells were plated and activated as above but incubated for only 16 h prior to addition of Alamar Blue. Plates were read after 6 h.
For `CCOP(=S)(OCC)SCSC(C)(C)C`, the outcome was inactive.

For the molecule `Cc1cc(O)ccc1Cl`, the outcome was inactive.

In the case of `Cc1cc(-c2ccc(N)c(C)c2)ccc1N`, the result was inactive.

For `CCOCCOC(C)=O`, the outcome was inactive.

As to `ClC1=C(Cl)[C@]2(Cl)[C@@H]3[C@@H](Cl)[C@H]4O[C@H]4[C@@H]3C1(Cl)C2(Cl)Cl`, the result was inactive.

On to `Nc1ccc(-c2ccc(N)cc2)cc1`, for which the outcome was inactive.

`C=CC(=O)NCNC(=O)C=C`: the outcome was inactive.

As to `O=S(=O)(O)C(F)(F)C(F)(F)C(F)(F)C(F)(F)F`, the outcome was inactive.

Regarding `CCC(C)(CC)c1cc(NC(=O)c2c(OC)cccc2OC)on1`, the outcome was inactive.

For the molecule `Sc1ccccc1`, the outcome was inactive.

With `c1ccc(-c2ccccc2)cc1`, the outcome was inactive.

On to `O=C(NC(=O)c1c(F)cccc1F)Nc1cc(Cl)c(OC(F)(F)C(F)F)c(Cl)c1`, for which the outcome was inactive.

As for `CCC(=O)O[C@H]1CC[C@H]2[C@@H]3CCC4=CC(=O)CC[C@]4(C)[C@H]3CC[C@]12C`, the AC50 is 36.9 µM (active).

`CCC(C)(c1ccc(O)cc1)c1ccc(O)cc1`: the result was inactive.

Turning to `NS(=O)(=O)C(F)(F)C(F)(F)C(F)(F)C(F)(F)C(F)(F)C(F)(F)C(F)(F)C(F)(F)F`, the AC50 is 29.4 µM (active) and 9.34 µM (active) and 11 µM (active).

With `CC#Cc1cc(C)nc(Nc2ccccc2)n1`, the result was inactive.

Turning to `COc1ccc(O)c(C(C)(C)C)c1`, the outcome was inactive.

Take `CCCCCCCCCc1ccc(O)cc1`: the AC50 is 14.9 µM (active).

As for `Oc1c(Cl)c(Cl)c(Cl)c(Cl)c1Cl`, the AC50 is 4.29 µM (active).

As to `CCC(C)c1cc([N+](=O)[O-])cc([N+](=O)[O-])c1O` (stereo not given), the result was inactive.

As for `O=C(NC(=O)c1cc(F)c(F)cc1Cl)Nc1cc(F)ccc1N1CCC(C(=O)O)CC1`, the result was inactive.

With `CCCCCCCCCC[N+](C)(C)CCCCCCCCCC`, the AC50 was 2.95 µM (active).

`O=C(O)C(F)(F)C(F)(F)C(F)(F)C(F)(F)C(F)(F)C(F)(F)C(F)(F)C(F)(F)C(F)(F)F`: the concentration at half-maximal activity (AC50) is 33 µM (active) and 36.5 µM (active) and 37.9 µM (active).

As to `CC(C)C(=O)OCC(C)(C)C(OC(=O)C(C)C)C(C)C` (stereo not given), the outcome was inactive.

Turning to `Clc1ccc(C(Cl)(Cl)Cl)cc1`, the outcome was inactive.

For the molecule `N#Cc1ccc(N(CC(N)=O)CC(F)(F)F)cc1C(F)(F)F`, the result was inactive.

For `O=C(N[C@H]1CN2CCC1CC2)c1cc2ccoc2cn1`, the outcome was inactive.

As to `Cc1ccc(O)c(C)c1`, the outcome was inactive.

For `CN(C)CCO`, the outcome was inactive.

As for `CC1=C2C[C@H]3[C@@H](CC=C4C[C@@H](O)CC[C@@]43C)[C@@H]2CC[C@]12O[C@@H]1C[C@H](C)CN[C@H]1[C@H]2C`, the outcome was inactive.

With `O=C(O)C(F)(F)C(F)(F)C(F)(F)C(F)(F)C(F)(F)C(F)(F)C(F)(F)C(F)(F)F`, the result was inactive and the AC50 is 19 µM (active).

Turning to `O=C(O)C(F)(F)C(F)(F)C(F)(F)C(F)(F)C(F)(F)F`, the outcome was inactive.

With `COS(=O)(=O)OC`, the result was inactive.

For the molecule `CN(C)c1nc(=O)n(C2CCCCC2)c(=O)n1C`, the outcome was inactive.

Consider `C[C@]12CCC(=O)C=C1CC[C@@H]1[C@@H]2CC[C@]2(C)C(=O)CC[C@@H]12`, for which the result was inactive.

Turning to `CC(c1ccc(O)cc1)(c1ccc(O)cc1)c1ccc(O)cc1`, the concentration at half-maximal activity (AC50) is 23.8 µM (active).

On to `ClC1=C(Cl)[C@]2(Cl)[C@@H]3[C@H]4C[C@H]([C@@H]5O[C@H]45)[C@@H]3[C@@]1(Cl)C2(Cl)Cl`, for which the outcome was inactive.

In the case of `Oc1ccc(Cl)cc1Cl`, the result was inactive.

With `c1cc2ccc3cccc4ccc(c1)c2c34`, the result was inactive.

For orientation: AC50 means the midpoint of the concentration-response curve, whichever way the signal moves.
